# Screening results deposited in PubChem by several laboratories.
# This is a sample that favours compounds with a hit; in the whole collection about 7.2% have one here.
# Efflux pump mplx = inhibitors of Candida efflux pumps in yeast, primary screen, S. cerevisiae, Nile Red, multiplex | S. cerevisiae Candida pump triplex | inhibition, % at 10 µM | 330,000 tested, 0.44% active;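 active = plate passing quality check with inhibition over a set limit, or well fluorescence over plate mean plus 4 SD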;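 also: Nile Red retained in pooled yeast measured as flow cytometry median fluorescence; 0% = buffer negative control and 100% = Enniatin B positive control; higher means more Nile Red kept so more efflux inhibition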
# VLA-4 inh = inhibition in human VLA-4 binding assay, primary screen, VLA-4 allosteric modulator project, MLPCN library, flow cytometry, VLA-4 expressing cells. 330,000 tested, 0.2% active. ligand binding flow cytometry. inhibition, % (about 7 µM as worked out from the volumes in the protocol). AID 2557, 2010. Integrin alpha-4 (Homo sapiens), P13612; in the data active = inhibition above about 50%
# Mot1-301 SUMO = yeast Mot1-301 growth rescue at high temperature, primary screen, SUMOylation pathway inhibitor project, S. cerevisiae, ATP luminescence, 38.5C | S. cerevisiae Mot1-301 growth rescue; percent above DMSO median, 100 means doubled | growth rescue, % at 18.8 µM | 320,000 tested, 1% active;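 active = every valid replicate shows activation above 250% relative to neutral control wells; inactive = the rest, any valid replicate at or below 250%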;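 also: OY570 slx delta 5 strain wells were the positive control but not used for scaling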
# Bfl-1 A1 inh = caspase 3/7 activation in MEF A1-2A-BIM cells, primary screen, A1 inhibitor project, cell-based, luminescence, HTS | caspase activation, % (no concentration beside the values) | 330,000 tested, 0.066% active | AID 2462, 2010 | Caspase-Glo 3/7 luminescence, 3 h; percent of clofoctol response, vehicle zero;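 active = over half of replicate activation scores above 10%, or exactly half above 10 with the replicate mean above 10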
# ALR H2O2 inh = inhibitors of human ALR sulfhydryl oxidase, primary screen, biochemical, H2O2 detection, HRP-luminol luminescence, single point; FAD-linked sulfhydryl oxidase ALR (Homo sapiens), P55789; purified ALR, DTT oxidation; inhibition, % (no concentration beside the values); 290,000 tested, 3.8% active;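 active = mean replicate inhibition above about 79%, with every replicate also reaching it, limit read from the data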
# AHR activator = AHR activators, primary screen, cell-based, luminescence, luciferase reporter, human; activation, % at 5 µM; AID 2796, 2010; Aryl hydrocarbon receptor (Homo sapiens), P35869; AHR-responsive luciferase reporter cells; 320,000 tested, 2.5% active; in the data active = activation above about 47%;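 also: 0% = vehicle wells and 100% = reference agonist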
# Target sequence (P35869 whole entry, looked up): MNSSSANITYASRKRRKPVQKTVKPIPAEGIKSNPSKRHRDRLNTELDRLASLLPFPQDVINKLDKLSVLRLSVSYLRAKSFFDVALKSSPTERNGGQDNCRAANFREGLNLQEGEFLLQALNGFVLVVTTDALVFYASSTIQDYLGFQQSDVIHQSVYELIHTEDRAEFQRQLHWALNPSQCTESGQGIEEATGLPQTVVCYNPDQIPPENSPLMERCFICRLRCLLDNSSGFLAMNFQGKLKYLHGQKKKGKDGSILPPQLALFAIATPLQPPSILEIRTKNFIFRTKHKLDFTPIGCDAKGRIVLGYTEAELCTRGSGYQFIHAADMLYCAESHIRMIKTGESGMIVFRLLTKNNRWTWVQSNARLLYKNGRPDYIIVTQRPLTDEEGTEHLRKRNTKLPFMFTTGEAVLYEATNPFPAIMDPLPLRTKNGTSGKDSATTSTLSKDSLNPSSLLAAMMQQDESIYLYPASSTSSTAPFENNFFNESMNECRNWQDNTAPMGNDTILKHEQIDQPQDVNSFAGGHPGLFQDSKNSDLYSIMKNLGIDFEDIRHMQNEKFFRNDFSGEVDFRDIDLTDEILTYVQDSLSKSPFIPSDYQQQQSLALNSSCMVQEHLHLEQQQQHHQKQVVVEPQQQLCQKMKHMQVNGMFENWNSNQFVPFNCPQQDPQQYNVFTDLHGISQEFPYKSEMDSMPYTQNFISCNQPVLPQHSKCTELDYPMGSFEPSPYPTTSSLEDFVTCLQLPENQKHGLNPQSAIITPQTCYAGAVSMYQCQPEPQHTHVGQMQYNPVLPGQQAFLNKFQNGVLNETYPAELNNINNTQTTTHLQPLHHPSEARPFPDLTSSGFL
# Yeast cmpd fluor = counter-screen for efflux pump inhibitors: compound fluorescence; shares compounds with Efflux pump mplx; S. cerevisiae AD/pABC3, flow cytometry; fluorescence ratio to DMSO, % at 10 µM; 1,700 tested, 4% active; AID 588517;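 active = fluorescence ratio to DMSO above its plate's cutoff, the plate mean ratio plus 5 SD, cut at about 210% in these data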;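 also: unstained yeast with no Nile Red so the signal is compound autofluorescence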
# CaMdr1 efflux inh = inhibitors of Candida albicans Mdr1 efflux, confirmation, flow cytometry, singleplex, Cherry Pick1 set | shares compounds with Efflux pump mplx | S. cerevisiae AD/CaMDR1, Nile Red efflux | inhibition, % at 10 µM | 1,700 tested, 1% active; in the data active = inhibition above about 26%;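 also: 0% = DMSO vehicle and 100% = reference inhibitor; higher means more Nile Red retained so more efflux inhibition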
# CaCdr2 efflux inh = inhibitors of Candida albicans Cdr2 efflux pump, confirmation, S. cerevisiae AD/CaCDR2, flow cytometry, cherry pick 1, singleplex | AID 588520, 2011 | 1,700 tested, 4% active | Nile Red retention | Nile Red retention ratio vs DMSO, % at 10 µM | shares compounds with Efflux pump mplx; in the data active = Nile Red retention ratio vs DMSO above about 190%;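 also: higher ratio means more blocking of Cdr2 efflux of the dye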
# Cdr1 pump inh = inhibitors of Candida albicans Cdr1 efflux pump, confirmation, S. cerevisiae AD/CaCDR1, flow cytometry, cherry pick 1, singleplex; shares compounds with Efflux pump mplx; Nile Red efflux; inhibition, % at 10 µM; 1,700 tested, 1% active; AID 588522, 2011;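 active = inhibition above the screen-wide mean plus twice its standard deviation, cut at about 32% in these data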
# Starred values were filed as active, the others as inactive; i = inactive; . = not tested or not shown; + = active, no number.
SMILES,Efflux pump mplx,VLA-4 inh,Mot1-301 SUMO,Bfl-1 A1 inh,ALR H2O2 inh,AHR activator,Yeast cmpd fluor,CaMdr1 efflux inh,CaCdr2 efflux inh,Cdr1 pump inh
CCCCc1nnc2c(N(C)S(=O)(=O)c3ccc(C)cc3)nc3ccccc3n12,0.8*,9,-17,-1,5,27,105,0,102,0
O=[N+]([O-])c1ccc(C2=Nn3c(Cn4nnc5ccccc54)nnc3SC2)cc1,0,28,-13,0,.,0,.,.,.,.
CCN1/C(=C/c2ccc3cc(C)ccc3[n+]2CC)Sc2ccc3sccc3c21,3.6*,i,158,-1,-1,2,+,3,106,1
Cc1ccc(CN2C(=O)C(Cc3ccccc3)Nc3ncnc(N4CCN(c5ccccc5)CC4)c32)cc1 (centres undefined),1.1*,0,-16,0,3,2,96,0,110,0
O=S(=O)(Cc1ccccc1)N1CCN(Cc2ccc3c(c2)OCO3)CC1,1.1*,20,78,0,-9,28,103,0,93,0
CCN(CC)S(=O)(=O)c1cccc(C(=O)OCC(=O)NCCN2C(=O)CSC2=O)c1,0,2,6,-1,.,1,92,0,85,0
O=C(Nc1ccc2c(c1)OCO2)O[C@@H]1C[C@H]2CCC(=O)N3CC[C@@H](C1)[C@@H]23,0,23,10,0,2,4,.,.,.,.
Cc1ccc(NC(=O)COC(=O)CNC(=O)c2cccc([N+](=O)[O-])c2)cc1S(=O)(=O)N1CCCCCC1,0,-8,-4,0,-3,2,.,.,.,.
C/C(=N/NC(=O)CNC(=O)COc1ccccc1)c1ccco1,0,0,4,-1,.,1,.,.,.,.
Cc1ccc(NC(=O)NC2CC(=O)N(c3ccc4c(c3)OCCO4)C2)cc1F (centres undefined),0,16,14,1,-2,-1,.,.,.,.
N#Cc1c(-c2ccccc2)cc(-c2cccs2)nc1SCC(=O)O,1.3*,-2,11,1,99*,19,114,0,87,0
CCOc1ccccc1N1CCN(C(=O)CSc2ccc3c(c2)OCCO3)CC1,0,0,14,0,.,3,.,.,.,.
CC(C)CC(=O)Nc1nnc(CSCc2ccc(F)cc2)s1,0,23,-7,-1,-15,2,.,.,.,.
CCC(CC)c1nnc(NC(=O)CCNC(=O)c2ccccc2Cl)s1,0,-5,-8,0,-2,12,.,.,.,.
CC(=O)Nc1ccc(C2CC(c3ccc(Cl)cc3)=NN2c2ccccc2)cc1 (centres undefined),0,20,1,2,-1,2,.,.,.,.
COc1ccc(-c2cc(C(F)(F)F)n3nc(C)cc3n2)cc1,0,18,-11,0,2,13,.,.,.,.
O=C(CSc1ccc2nnc(-c3cccnc3)n2n1)Nc1ccccc1,0,-11,21,0,3,14,.,.,.,.
COc1ccc(NC(=O)CSc2nc3n[nH]c(C)c3c(=N)n2-c2ccc(Cl)c(C)c2)cc1OC,0,-8,7,-1,-5,7,.,.,.,.
Cc1cc(C)c(C)c(S(=O)(=O)N2CCC(C(=O)N3CCCCCCC3)CC2)c1C,0,2,-3,0,-19,1,.,.,.,.
CC(=O)N(CCC1(C(C)C)CCOC(C)(C)C1)C(C)c1cccs1 (centres undefined),0,-4,-2,0,0,-2,.,.,.,.
COc1ccc(-n2c(N)c(C(=O)Nc3c(C)n(C)n(-c4ccccc4)c3=O)c3nc4ccccc4nc32)cc1,0.8*,-126,67,2,-12,-4,110,0,108,0
Cn1c(SCC(=O)Nc2ccc3nc(SCC(=O)NC4CC4)sc3c2)nnc1-c1ccccc1,1.1*,10,147,0,-13,13,100,0,123,0
Cc1ccc(-c2c[n+](Cc3cccc(Cl)c3)c3n2CCC3)cc1,0,8,-1,0,-3,-1,107,0,107,0
CC(NC(=O)C12CC3CC(CC(C3)C1)C2)C(=O)N/N=C/C1=C(N2CCOCC2)C(=C\c2ccccc2)/CC1 (centres undefined),0,15,-19,1,-1,4,.,.,.,.
COc1ccc2cc(/C=N/NC(=O)c3ccc(CN(c4cccc(Cl)c4Cl)S(C)(=O)=O)cc3)c(Cl)nc2c1,0,4,0,0,.,19,.,.,.,.
SMILES,Efflux pump mplx,VLA-4 inh,Mot1-301 SUMO,Bfl-1 A1 inh,ALR H2O2 inh,AHR activator,Yeast cmpd fluor,CaMdr1 efflux inh,CaCdr2 efflux inh,Cdr1 pump inh
CCOc1ccc(N(CC(=O)Nc2c(C)cccc2C)S(=O)(=O)c2c(C)[nH]c(=O)[nH]c2=O)cc1,0,5,-3,0,-1,0,.,.,.,.
CN(C(=O)CSc1nc2ccccc2o1)C1CCS(=O)(=O)C1 (centres undefined),0,18,3,-1,.,2,.,.,.,.
Cc1noc(C)c1COC(=O)COc1cccc2c1OC(C)(C)C2,0,-1,3,-1,-13,0,.,.,.,.
COc1ccccc1/C=c1\sc2nc(-c3ccccc3OC)nn2c1=O,0,2,-9,.,-5,2,100,0,106,0
COc1ccccc1Cn1c(=O)c2ccccc2n2c(SCC(=O)N3CCCCC3)nnc12,1.6*,-19,-22,1,1,1,111,0,110,0
CN(C)c1ccc(/C=C2\SC(=S)N(Nc3ncc(C(F)(F)F)cc3Cl)C2=O)cc1,1.2*,.,88,0,-7,1,+,0,237*,1
